# D1 ag = activates the human D1 dopamine receptor; P21728; HEK293 T-REx D1 cells, calcium flux, agonist mode; activation, % at 2 µM; 360,000 tested, 1% active
# Target sequence (P21728 whole entry, looked up): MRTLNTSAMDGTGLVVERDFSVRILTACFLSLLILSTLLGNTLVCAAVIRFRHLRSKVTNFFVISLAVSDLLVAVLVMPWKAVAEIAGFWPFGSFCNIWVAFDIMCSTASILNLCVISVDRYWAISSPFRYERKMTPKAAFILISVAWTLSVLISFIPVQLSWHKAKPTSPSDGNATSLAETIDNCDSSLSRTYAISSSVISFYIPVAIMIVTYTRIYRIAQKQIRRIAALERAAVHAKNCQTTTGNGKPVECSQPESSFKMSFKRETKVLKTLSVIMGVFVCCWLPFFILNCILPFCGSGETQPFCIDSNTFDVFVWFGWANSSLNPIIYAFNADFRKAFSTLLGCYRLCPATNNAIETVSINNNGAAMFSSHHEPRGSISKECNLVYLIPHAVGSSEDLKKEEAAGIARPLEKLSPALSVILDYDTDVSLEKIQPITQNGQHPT
#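 Tetracycline-induced HEK293 TREx D1 cells, force-coupled to calcium signalling, were dye-loaded with a no-wash calcium kit. Compound was pin-added after a 10 s baseline. Fluorescence was read kinetically at 1 cycle/s for 180 s, with calcium rises flagged as agonism.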
# D1 antagonist = human D1 dopamine receptor antagonism; HEK293 TREx D1 cells, calcium flux, dopamine EC80; active compounds read low; activity change, negative = inhibition, % at 10 µM; P21728; 360,000 tested, 3.2% active; in the data active = activity change below about -30%
#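 Kinetic fluorescence of a calcium dye serves as the read-out. D1-expressing Hek293 Trex cells, induced overnight at 30 C, are exposed to compound for 180 s before an EC80 dopamine addition, then read 180 s further.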
# TRHR ag = activates the human TRH receptor; TRHR cells, calcium flux fluo-8, FDSS agonist mode; activation, % at 2 µM; AID 493084; 360,000 tested, 0.18% active
#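 Read-out: compound-evoked intracellular calcium rise in TRHR cells, fluo-8 dye, kinetic FDSS fluorescence at 1 s/cycle following a 10-cycle baseline. Cells cultured overnight before dye loading (30 min–1.5 h, RT).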
# TRHR enhancer = TRH receptor (human) allosteric enhancement; P34981; 360,000 tested, 0.66% active; TRHR cells, fluo-8 calcium fluorescence, EC20 TRH enhancement; enhancement, % at 2 µM; in the data active = enhancement above about 30%
#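 Enhancer read-out: after compound pinning and an initial kinetic agonist-mode read, an EC20 of TRH (10 nM final) was injected and fluo-8 calcium signal (Ex 480/Em 530) followed at 1 s/cycle for 100 cycles in TRHR-expressing cells.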
# GRP78 ERSR act = induces the endoplasmic reticulum stress response in human glioma cells. Potency, µM, usual class: activators. 420,000 tested, 0.02% active. U87-MG GRP78 promoter luciferase reporter, 16 h; active = well fitted activation curve with a large enough effect; note: series mostly up to about 76 µM; nearly all actives have a fitted effect of over 35% in size
#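 Stably transfected U87-MG human glioma cells carrying a GRP78-based luminescent sensor were seeded at 1000 cells/well, pin-dosed with compounds and incubated 16 h. Luciferase reagent was then added, and end-point luminescence was read after 10 min at room temperature.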
# D1 potentiator = enhances dopamine response at the human D1 receptor | 360,000 tested, 0.036% active | P21728 | HEK293 TREx D1 cells, calcium flux, dopamine EC20 potentiation | potentiation, % at 10 µM; in the data active = potentiation above about 30%
# Numbers stand for hits; n = inactive; x = no result given. Hits are enriched below; roughly 4% of the tested compounds scored in any of these assays. Cut-off read from the data, not from the text of the source, unless noted: active = activation above about 30%; inactive = the rest.
SMILES,D1 ag,D1 antagonist,TRHR ag,TRHR enhancer,GRP78 ERSR act,D1 potentiator
COc1cc(O)c(C(=O)/C=C/c2ccc(O)c(OC)c2)c(OC)c1,x,x,x,x,n,x
O=C(CN1CCCCC1)Nc1nc(-c2ccc(Cl)cc2)cs1,n,-53,n,n,n,n
CCC1(c2ccc(OC)cc2)NC(=O)N(C)C1=O (configuration not stated),x,x,x,x,n,x
Cc1cccc(Nc2nc3ccccc3s2)c1C,30,n,n,n,n,n
O=C(NN=C1C2CC3CC1CC(Cl)(C3)C2)c1cccs1,n,-38.6,n,n,n,n
COc1ccc(C2(C(=O)Nc3cc(C)on3)CCOCC2)cc1,n,-60,n,n,n,n
Cc1cccnc1NC(=O)CCNC(=O)c1ccccc1Cl,n,n,n,n,n,n
CN(C)C(CNC(=O)C1CCN(S(=O)(=O)c2ccc(Cl)cc2)CC1)c1ccccc1 (configuration not stated),n,n,n,n,n,n
COc1cccc(C(=O)NCC(=O)NCc2cc(=O)n(C)c(=O)n2C)c1,n,-36,n,n,n,n
COc1ccc2cc3cc(C(=O)NCCCN4CCc5ccccc5C4)sc3nc2c1,n,n,n,n,n,n
CN(C(=O)c1ccc(NC(=O)C2CCCN(C(=O)OC(C)(C)C)C2)cc1)C1CC1 (configuration not stated),x,x,x,x,n,x
COc1cc(/C=C2\SC(=S)N(NC(=O)c3cccnc3)C2=O)ccc1O,n,n,n,n,n,n
N/C(=N\OC(=O)c1cc(Cl)ccc1Cl)c1cccnc1,n,-57.3,n,n,n,n
COc1ccc(/C=C2\CCc3ccccc3C2=O)cc1Cn1cccn1,n,-48.9,n,n,n,n
O=C(NCCCn1ccnc1)C(=O)NCC1OCCCN1S(=O)(=O)c1ccc(Cl)cc1 (configuration not stated),n,-51,n,n,n,n
CCCn1c(-c2cccc(F)c2)nc2c1c(=O)[nH]c(=O)n2Cc1ccccc1,n,n,n,n,n,x
O=C(NCCS(=O)(=O)NCCc1ccccc1)c1ccc2c(c1)OCO2,n,n,n,n,n,n
CC(=O)Nc1ccc(Nc2nc(C)c([N+](=O)[O-])c(Nc3ccccc3)n2)cc1,n,n,n,n,n,n
CCN(CC)C(=O)[C@H]1CC(CC(=O)NCc2cccc(C(F)(F)F)c2)C(=O)N2CCc3c([nH]c4ccccc34)[C@]12C (some centres not stated),x,x,x,x,n,x
CCc1ccccc1Nc1ccc(C(=O)O)cc1N,n,n,n,n,n,n
CCN(CCNC(=O)C1CCN(Cc2nc(-c3ccc(Cl)cc3)oc2C)CC1)c1ccccc1,48.2,-44.8,n,n,n,n
CCc1cc(Br)ccc1N1C(=O)C2CC=CCC2C1=O (configuration not stated),n,-41,n,n,n,n
N#Cc1cc2ccccc2nc1SCC(=O)Nc1ccccc1N1CCOCC1,62,n,n,n,n,n
CC(=O)OCc1ccccc1Sc1ccccc1C(=O)NCc1ccccc1,n,-45,n,n,n,n
C=CCn1c(N)cc(=O)nc1SCC(=O)Nc1ccc(C)cc1,n,n,n,38.7,n,n
SMILES,D1 ag,D1 antagonist,TRHR ag,TRHR enhancer,GRP78 ERSR act,D1 potentiator
Cc1cc(C)n(-c2nc3ccccc3nc2N2CCCC2)n1,n,n,n,n,n,n
Cc1cc(C)cc(NS(=O)(=O)c2ccc3c(c2)OCC(C(=O)N2CCCC2)O3)c1 (configuration not stated),n,n,n,n,n,n
NC(=O)c1ccc(N2CCN(S(=O)(=O)c3ccccc3)CC2)c([N+](=O)[O-])c1,n,-40,n,n,n,n
COc1ccc(N2CCN(C3CCCCC3NS(=O)(=O)c3ccc(Cl)cc3)CC2)cc1 (configuration not stated),n,n,n,n,n,n
COC(=O)c1sc(NC(=O)c2c(C)noc2C)nc1C,n,-33,n,n,n,n
O=C(N/C=C\c1ccccc1)NCc1ccc(Cl)cc1,n,-31,n,n,n,n
CCC1CCCCN1CCCNC(=O)CN1C(=O)COc2ccc(S(=O)(=O)N3CCOCC3)cc21 (configuration not stated),n,-38.0,n,n,n,n
COCCCNCCOCCOc1ccc(Cl)cc1C(C)(C)C,38,n,n,n,n,n
CCCc1cc(C(=O)Nc2cnn(Cc3ccc(F)cc3)c2)no1,n,n,n,n,n,n
Cc1cc(C)c2c(c1)/C(=N/NS(=O)(=O)c1ccc(Br)cc1)CCC2,n,n,n,n,n,n
Clc1cccc(OCCCCN2CCCCC2)c1,n,n,n,34,n,n
COc1ccc(CNC(=O)CSCc2cnn(-c3ccccc3)c2-n2cccc2)cc1OC,43.3,-33.6,n,n,n,n
COc1ccc(Cl)cc1NC(=O)c1ccccc1C,n,-44,n,n,n,n
COC(=O)c1ccc(CNCC(O)COc2ccc(-c3ccccc3)cc2)cc1 (configuration not stated),n,n,n,n,n,n

# Source: PubChem
